Among the data in the supplement of paper PMC9262897, “Low-cost anti-mycobacterial drug discovery using engineered E. coli” (Nature Communications, 2022) are growth values, retold here.

Counter-ions that a name gives are not always drawn. ± gives the standard deviation of the averaged measurements.

In the first assay the test system is E. coli TESEC Mtb DapB. Briefly: growth (OD600 after 10 h); higher = more growth (less inhibition). The note with it: arabinose induction (level): High; compound 0.1 mM; raw OD600 reference: median of DMSO wells […], cell-free background 0.041. Here is the method: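 TESEC E. coli strains in which the native enzyme is deleted and replaced by arabinose-inducible Mtb Asd, DapB, CysH or TrpD, each grown in its selective medium. Strains were screened against the Prestwick library at 0.1 mM and 1% DMSO in 384-well format at low and high arabinose induction. Growth is read as OD600 after 10 h in triplicate.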
The compound `Oc1c(I)cc(Cl)c2cccnc12` [Clioquinol] yielded a growth of 0.0573 ± 0.0004.
`CC(CCc1ccc(O)cc1)NCCc1ccc(O)c(O)c1` (stereo not given) [Dobutamine hydrochloride] registered a growth of 0.19 ± 0.02.
Turning to `CN1CCN2c3ccccc3Cc3ccccc3C2C1` (stereo not given) [Mianserine hydrochloride], the growth amounted to 0.189 ± 0.0025.
In turn, `COc1ccc(C(=O)c2ccccc2)c(O)c1` [Oxybenzone] showed a growth of 0.186 ± 0.015.
`CN(C)CCCOc1nn(Cc2ccccc2)c2ccccc12` [Benzydamine hydrochloride] returned a growth of 0.192 ± 0.023.
As to `CC(C(=O)O)c1ccc(-c2ccccc2)c(F)c1` (stereo not given) [Flurbiprofen], the growth was determined as 0.208 ± 0.0072.
For `CCOC(=O)O[C@]1(C(=O)COC(=O)CC)CC[C@H]2[C@@H]3CCC4=CC(=O)C=C[C@]4(C)[C@H]3[C@@H](O)C[C@@]21C` [Prednicarbate], the growth turned out to be 0.193 ± 0.008.
Consider `C[C@]12CC[C@H]3C(=CCc4cc(O)ccc43)[C@@H]1CCC2=O` [Equilin], for which the growth was determined as 0.174 ± 0.0089.
Still for that read-out and setting: the result for `CCOC1O[C@H]([C@@H](COCc2ccccc2)OCc2ccccc2)[C@H](OCc2ccccc2)[C@H]1O` (stereo not given in full) [Tribenoside] reads 0.155 ± 0.0039.
In turn, `Nc1nc(=O)c2nc(CNc3ccc(C(=O)N[C@@H](CCC(=O)O)C(=O)O)cc3)cnc2[nH]1` [Folic acid] returned a growth of 0.211 ± 0.019.
The same measure, in the same setting: as for `O=C(NCC(O)CO)c1c(I)c(C(=O)NCC(O)CO)c(I)c(N(CCO)C(=O)CO)c1I` (stereo not given) [Ioversol], the figure is 0.202 ± 0.015; as for `CC(C)C(=O)c1c(C(C)C)nn2ccccc12` [Ibudilast], 0.194 ± 0.012.
The compound `CCN(CC)CCNC(=O)c1cc(Cl)c(N)cc1OC` [Metoclopramide monohydrochloride] gave a growth of 0.193 ± 0.01.
Still for that read-out and setting: the result for `Cc1c(NC(=O)c2cccnc2)c(=O)n(-c2ccccc2)n1C` [Nifenazone] reads 0.192 ± 0.0073; that for `CC[N+](C)(C)Cc1ccccc1Br` [Bretylium tosylate], 0.221 ± 0.025.
In turn, `Cc1oncc1C(=O)Nc1ccc(C(F)(F)F)cc1` [Leflunomide] displayed a growth of 0.226 ± 0.028.
For `O=C(Nc1cccc2c(=O)cc(-c3nnn[nH]3)oc12)c1ccc(OCCCCc2ccccc2)cc1` [Pranlukast], the growth came to 0.158 ± 0.014.
Consider `C#Cc1cccc(Nc2ncnc3cc(OCCOC)c(OCCOC)cc23)c1` [Erlotinib], for which the growth worked out at 0.161 ± 0.0058.
`N#Cc1ccc(C(c2ccc(C#N)cc2)n2cncn2)cc1` [Letrozole] came in with a growth of 0.213 ± 0.018.
Still for that read-out and setting: the result for `O=C(COc1ccc(Cl)cc1)N1CCN(Cc2ccc3c(c2)OCO3)CC1` [Fipexide hydrochloride] reads 0.167 ± 0.0018.

Staying with this assay, now noted: arabinose induction (level): Low; compound 0.1 mM; raw OD600 reference: median of DMSO wells 0.227, cell-free background 0.041.
With `Oc1c(I)cc(Cl)c2cccnc12` [Clioquinol], the growth worked out at 0.0551 ± 0.0021.
The compound `CC(CCc1ccc(O)cc1)NCCc1ccc(O)c(O)c1` (stereo not given) [Dobutamine hydrochloride] gave a growth of 0.167 ± 0.02.
Consider `CN1CCN2c3ccccc3Cc3ccccc3C2C1` (stereo not given) [Mianserine hydrochloride], for which the growth worked out at 0.243 ± 0.03.
Same read-out and setting: the result for `COc1ccc(C(=O)c2ccccc2)c(O)c1` [Oxybenzone] reads 0.257 ± 0.0051.
`CN(C)CCCOc1nn(Cc2ccccc2)c2ccccc12` [Benzydamine hydrochloride] gave a growth of 0.216 ± 0.051.
As to `CC(C(=O)O)c1ccc(-c2ccccc2)c(F)c1` (stereo not given) [Flurbiprofen], the growth was found to be 0.188 ± 0.023.
As for `CCOC(=O)O[C@]1(C(=O)COC(=O)CC)CC[C@H]2[C@@H]3CCC4=CC(=O)C=C[C@]4(C)[C@H]3[C@@H](O)C[C@@]21C` [Prednicarbate], the growth is 0.237 ± 0.026.
Still for that read-out and setting: the result for `C[C@]12CC[C@H]3C(=CCc4cc(O)ccc43)[C@@H]1CCC2=O` [Equilin] reads 0.183 ± 0.017; that for `CCOC1O[C@H]([C@@H](COCc2ccccc2)OCc2ccccc2)[C@H](OCc2ccccc2)[C@H]1O` (stereo not given in full) [Tribenoside], 0.155 ± 0.016; that for `Nc1nc(=O)c2nc(CNc3ccc(C(=O)N[C@@H](CCC(=O)O)C(=O)O)cc3)cnc2[nH]1` [Folic acid], 0.239 ± 0.013.
`O=C(NCC(O)CO)c1c(I)c(C(=O)NCC(O)CO)c(I)c(N(CCO)C(=O)CO)c1I` (stereo not given) [Ioversol]: the growth worked out at 0.256 ± 0.028.
`CC(C)C(=O)c1c(C(C)C)nn2ccccc12` [Ibudilast] returned a growth of 0.208 ± 0.038.
In the case of `CCN(CC)CCNC(=O)c1cc(Cl)c(N)cc1OC` [Metoclopramide monohydrochloride], the growth turned out to be 0.221 ± 0.018.
Same read-out and setting: as for `Cc1c(NC(=O)c2cccnc2)c(=O)n(-c2ccccc2)n1C` [Nifenazone], the figure is 0.262 ± 0.065.
`CC[N+](C)(C)Cc1ccccc1Br` [Bretylium tosylate] had a growth of 0.241 ± 0.013.
For the compound `Cc1oncc1C(=O)Nc1ccc(C(F)(F)F)cc1` [Leflunomide], the growth is 0.255 ± 0.034.
`O=C(Nc1cccc2c(=O)cc(-c3nnn[nH]3)oc12)c1ccc(OCCCCc2ccccc2)cc1` [Pranlukast] registered a growth of 0.195 ± 0.015.
In turn, `C#Cc1cccc(Nc2ncnc3cc(OCCOC)c(OCCOC)cc23)c1` [Erlotinib] yielded a growth of 0.201 ± 0.0093.
In turn, `N#Cc1ccc(C(c2ccc(C#N)cc2)n2cncn2)cc1` [Letrozole] registered a growth of 0.24 ± 0.032.
Turning to `O=C(COc1ccc(Cl)cc1)N1CCN(Cc2ccc3c(c2)OCO3)CC1` [Fipexide hydrochloride], the growth was determined as 0.234 ± 0.024.
